Molecules are shown by their SMILES.

In the test the test system is Sam68 (KHDRBS1). Kind of test: compounds binding KHDRBS1 protein – biochemical, small-molecule microarray, 635 nm fluorescence, primary screen (AID 1125).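 Also: score merges 667 nm channel intensity with signal to noise over triplicate slides.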 To be noted: higher = more signal.
With `O=C(N1CCOCC1)[C@@]1(Cc2ccccc2)COC(c2ccc(OCCCO)cc2)=N1`, the composite z-score came to 1.19.
`C=CCC(OC(C)=O)[C@@H]1[C@@H](N(Cc2ccc(-c3cccc(C(F)(F)F)c3)o2)C(=O)c2ccc(-c3ccccc3)cc2)c2cc(OCCCO)ccc2N1C(=O)c1ccc2ccccc2c1` (some centres not stated) gave a composite z-score of -0.689.
In turn, `[N-]=[N+]=NCc1ccccc1[C@@H]1OC(c2ccc(OCCCO)cc2)=N[C@]1(Cc1ccccc1N=[N+]=[N-])C(=O)NCC(O)CO` (some centres not stated) had a composite z-score of 1.32.
`CCCNC(=O)[C@@]1(c2ccc([N+](=O)[O-])cc2)CC(=O)N(C(C)C)[C@@H]1c1ccc(CO)cc1` displayed a composite z-score of -0.626.
With `CC(C)N1C(=O)C[C@@](C(=O)NCCN2CCOCC2)(c2ccc([N+](=O)[O-])cc2)[C@H]1c1ccc(CO)cc1`, the composite z-score is -0.395.
On to `CCCC[C@H]1OB(O)C[C@H]2C1=C(COc1ccccc1)C[C@H]1C(=O)C=CC(=O)[C@H]12`, for which the composite z-score amounted to 0.564.
To `CC(C)[Si](C#CCCc1ccccc1)(O[C@H](c1ccccc1)c1cn(Cc2ccccc2)nn1)C(C)C` belongs 1.02.

Values taken from PubChem BioAssay.
